From PubChem BioAssay
This is a sample that favours compounds with a hit; in the whole collection about 2.1% have one here.
MITF TRPM1 inh: MITF TRPM1 promoter inhibition in SK-MEL-5 cells. SK-MEL-5 TRPM1 promoter luciferase, 24 h. inhibition, % at 12.5 µM. 330,000 compounds, 0.83% hits;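 active = mean inhibition across replicates of 60% or more, whatever share of single replicates reaches that level; inconclusive = some that reach 60%, reason not given; inactive = mean inhibition across replicates below 60%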
LMP1 NFkB inh: Epstein-Barr LMP1 NF-kappaB reporter inhibition. LMP1-induced NF-kappaB luciferase reporter cells, luminescence. inhibition, % at 12.5 µM. 350,000 compounds, 0.69% hits. AID 504558; in the data active = inhibition above about 41%; inconclusive = no clear call, values can overlap the other calls
Shn3 3UTR inh: inhibitors of Schnurri-3 3'UTR reporter in osteoblasts | 360,000 compounds, 0.52% hits | Clone20 osteoblast Shn3 3'UTR firefly luciferase, 24 h | AID 588674 | inhibition, % at 12.5 µM;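 active = mean inhibition of at least 75% with every replicate also reaching 75%; inconclusive = mean inhibition at least 75% but some replicate below; inactive = mean inhibition below 75%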
PAX8 inh HTS: PAX8 transcriptional activity inhibition | inhibition, % at 12.6 µM | RMG-I TPO-luciferase reporter, SteadyGlo, 24 h | 360,000 compounds, 1.2% hits | AID 652154;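 active = mean replicate inhibition at least 60% with every replicate also reaching 60%; inconclusive = only one of the two criteria is met; inactive = mean below 60% and not all replicates reaching 60%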;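 note: luciferase light reporting Pax8 driven TPO promoter activity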
aSyn 5UTR inh: 5' untranslated region of α-synuclein, MLPCN primary screen; alpha-synuclein 5'UTR reporter, inhibitor activity; inhibition, % (tested at 7.5 µM); 300,000 compounds, 0.82% hits; in the data active = inhibition above about 60%; inconclusive = no clear call, values can overlap the other calls;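 note: H4 neuroglioblastoma cells stably carrying SNCA 5'UTR luciferase fusion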
Of the large screens only hits and unclear results are named; the others gave an inactive call.

COc1ccc(NC(=O)CSc2ccccn2)cc1OC	none (no result: PAX8 inh HTS)
O=C(Nc1cccc(Cl)c1)N[C@H]1CC[C@H](CCNC(=O)C2CCCC2)O[C@H]1CO	none (no result: MITF TRPM1 inh, LMP1 NFkB inh, Shn3 3UTR inh, aSyn 5UTR inh)
O=C1CCC(C(=O)N2CCSCC2)CN1CCc1ccccc1 (configuration not stated)	none
Cc1ccc(NC(=O)c2cc3ccccc3oc2=O)cc1S(=O)(=O)N(C)C	MITF TRPM1 inh 76.1, LMP1 NFkB inh 63.8, aSyn 5UTR inh 72.9 (no result: PAX8 inh HTS)
c1ccc(CC2CCN(c3ncnc4sccc34)CC2)cc1	Shn3 3UTR inh 90.3
CCCc1[nH]n(-c2ccc([N+](=O)[O-])cc2)c(=O)c1C(C)=NCc1ccncc1	none
COc1ccc(-c2nnc(-c3cccnc3)o2)cc1	none
O=C(C[C@@H]1C[C@@H]2c3cc(NC(=O)Nc4ccc(C(F)(F)F)cc4)ccc3O[C@@H]2[C@@H](CO)O1)NCc1ccc(Cl)cc1	none (no result: MITF TRPM1 inh, LMP1 NFkB inh, Shn3 3UTR inh, aSyn 5UTR inh)
C[C@@H]1CN([C@@H](C)CO)C(=O)c2cc(N(C)C)ccc2O[C@@H](C)CCCCO[C@@H]1CN(C)C	none (no result: MITF TRPM1 inh, LMP1 NFkB inh, Shn3 3UTR inh, aSyn 5UTR inh)
O=C(C[C@H]1C[C@@H]2c3cc(NS(=O)(=O)c4ccc(F)cc4)ccc3O[C@@H]2[C@H](CO)O1)NCc1ccc(-c2ccccc2)cc1	PAX8 inh HTS 64.5 (no result: MITF TRPM1 inh, LMP1 NFkB inh, Shn3 3UTR inh, aSyn 5UTR inh)
Cc1cc(-c2nnc(CCC(=O)NCC(C)c3ccccc3)o2)no1 (configuration not stated)	none
Cc1ccc2cn[nH]c2c1NC(N)=S	none
CCCC[n+]1ccn(C2=C([O-])c3ccccc3C(=O)/C2=N\S(=O)(=O)c2ccc(Cl)cc2)c1	aSyn 5UTR inh 66
CCCC(C)NC(=S)NC(=O)c1cc(S(=O)(=O)N2CCOCC2)ccc1C (configuration not stated)	none
C[C@H]1CN([C@@H](C)CO)C(=O)c2c(c3ccccc3n2C)-c2ccccc2CO[C@H]1CN(C)C(=O)Nc1ccc(-c2ccccc2)cc1	none (no result: MITF TRPM1 inh, LMP1 NFkB inh, Shn3 3UTR inh, aSyn 5UTR inh)
C[C@@H]1CN([C@H](C)CO)C(=O)c2cccc(NC(=O)c3cnccn3)c2O[C@@H]1CN(C)C(=O)Nc1ccccc1	none (no result: MITF TRPM1 inh, LMP1 NFkB inh, Shn3 3UTR inh, aSyn 5UTR inh)
COc1ccc([C@@]23Oc4cc(OC)cc(OC)c4[C@]2(O)[C@H](O)[C@H](C(=O)N(C)C)[C@H]3c2ccccc2)cc1	MITF TRPM1 inh 66.2, LMP1 NFkB inh 81.8, Shn3 3UTR inh 91.1, PAX8 inh HTS 86.8 (no result: aSyn 5UTR inh)
Oc1c(Cl)cc(CN2CCOCC2)c2cccnc12	Shn3 3UTR inh 90.3, PAX8 inh HTS 103.0 (no result: aSyn 5UTR inh)
CCCCOC(=O)c1[nH]c2c(c1C)C(=O)CC(c1cc(OC)c(OC)c(OC)c1)C2 (configuration not stated)	Shn3 3UTR inh 82 (no result: MITF TRPM1 inh)
CCc1cccc(NC(=O)c2cc(OC)c(OC)c(OC)c2)c1	none
CC(C)CN=C(NS(=O)(=O)c1ccccc1)C(Cl)(Cl)Cl	MITF TRPM1 inh 85.9, PAX8 inh HTS 100.3
Cc1ccc(S(=O)(=O)c2ncccc2[N+](=O)[O-])cc1	MITF TRPM1 inh 77, Shn3 3UTR inh 96, PAX8 inh HTS 109
CCOC(=O)N1CCN(C(=O)c2ccc3c(c2)sc2nc(-c4ccc(OC)cc4)cn23)CC1	none (no result: PAX8 inh HTS)
Cc1ccc(S(=O)(=O)Nc2ccc3c(c2)C(=O)N([C@H](C)CO)C[C@@H](C)[C@H](CN(C)Cc2ccc4c(c2)OCO4)OCCCC[C@@H](C)O3)cc1	none (no result: MITF TRPM1 inh, LMP1 NFkB inh, Shn3 3UTR inh, aSyn 5UTR inh)
C=CCOC(=O)c1[nH]c2c(c1C)C(=O)CC(c1cc(OC)c(OC)c(OC)c1)C2 (configuration not stated)	Shn3 3UTR inh 88 (no result: PAX8 inh HTS)
NC(=O)c1sc2nc3c(c(-c4cccnc4)c2c1N)CCC3	none (no result: PAX8 inh HTS)
CC(Oc1ccc(Br)cc1)C(=O)Nc1nc(-c2ccccn2)cs1 (configuration not stated)	MITF TRPM1 inh 67
COc1ccc(S(=O)(=O)Nc2ccc3c(c2)CC(=O)N([C@H](C)CO)C[C@H](C)[C@@H](CN(C)Cc2ccc(-c4ccccc4)cc2)O3)cc1	PAX8 inh HTS 75.6 (no result: MITF TRPM1 inh, LMP1 NFkB inh, Shn3 3UTR inh, aSyn 5UTR inh)
CC(C)C[C@H](NC(=O)c1[nH]cnc1C(=O)N[C@@H](Cc1ccccc1)C(=O)OC(C)(C)C)C(=O)OC(C)(C)C	PAX8 inh HTS 68.1
Cc1ccccc1CN1C[C@@H]2C[C@@H](c3cn[nH]c3-c3ccccc3)N3CCC[C@@]23C1=O	none
NC(=S)NN=Cc1nccc2ccccc12	LMP1 NFkB inh 82 (no result: aSyn 5UTR inh)
COc1ccc(CCNC(=O)c2cc(=O)c3cc(C)ccc3o2)cc1OC	none
Cc1ccc(N/C(N)=N/c2nc(CSc3nnc(C)s3)cc(=O)[nH]2)c(C)c1	aSyn 5UTR inh 83
Nc1c([N+](=O)[O-])cc(-c2cnc[nH]2)cc1[N+](=O)[O-]	none
CN(CCc1ccccn1)C(=O)Nc1ccc(F)cc1	none (no result: PAX8 inh HTS)
COc1ccc(/C=N/n2cnc3c([nH]c4ccc(F)cc43)c2=O)cc1CN1CCCC1	MITF TRPM1 inh 86.3
NC(CS(=O)O)C(=O)O (configuration not stated)	none
Cc1cccc(-c2ccc(C3[C@@H]4CN(C(=O)Nc5ccccc5)C[C@H]3N4)cc2)c1 (some centres not stated)	none (no result: MITF TRPM1 inh, LMP1 NFkB inh, Shn3 3UTR inh, aSyn 5UTR inh)
Cc1cccc(NC(=O)/C=C/c2ccc([N+](=O)[O-])s2)c1	MITF TRPM1 inh 94.6, LMP1 NFkB inh 88.0, Shn3 3UTR inh 91.1, PAX8 inh HTS 72.5
O=C1N[C@@H](Cc2ccccc2)COC(=O)[C@@H](Cc2ccc(F)cc2)CC/C=C/C[C@@H]1CC(=O)N(CCO)Cc1ccccc1	PAX8 inh HTS 68.1 (no result: aSyn 5UTR inh)
COc1ccc(-n2c(O)c(C=NCc3ccccn3)c3ccccc3c2=O)c(OC)c1	none
C[C@@H]1CN([C@H](C)CO)C(=O)c2cc(NS(=O)(=O)c3ccc(Cl)cc3)ccc2O[C@@H](C)CCCCO[C@H]1CN(C)S(=O)(=O)c1cccs1	none (no result: MITF TRPM1 inh, LMP1 NFkB inh, Shn3 3UTR inh, aSyn 5UTR inh)
CC[N+](C)(C)CCN(Cc1ccc(Cl)cc1)c1ccccn1	none
O=c1ccc2ccccc2c2ccccc12	PAX8 inh HTS 88 (no result: MITF TRPM1 inh, LMP1 NFkB inh, aSyn 5UTR inh)
Cc1cc(C(=O)CN2C(=O)c3ccccc3C2=O)c(C)n1Cc1cccs1	LMP1 NFkB inh 50.4 (no result: PAX8 inh HTS)
COCCOC(=O)c1[nH]c2c(c1C)C(=O)CC(c1ccc(F)cc1)C2 (configuration not stated)	none
C=CCC[C@H](Cc1ccc(F)cc1)C(=O)OC[C@@H](NC(=O)[C@@H](CC=C)CC(=O)N(CCO)Cc1ccccc1)C(C)(C)C	PAX8 inh HTS 64.1 (no result: aSyn 5UTR inh)
O=C1C(Nc2ccc(O)cc2)=C/C(=N/S(=O)(=O)c2cccs2)c2ccccc21	MITF TRPM1 inh 108.2, LMP1 NFkB inh 96.1, Shn3 3UTR inh 99.8, PAX8 inh HTS 100.6, aSyn 5UTR inh 113.8
O=C(c1c[nH]c2ccccc12)C(Cl)c1ccccc1 (configuration not stated)	PAX8 inh HTS 81.1
Cc1cccc(N(C)S(=O)(=O)c2ccc(-c3cc(C)no3)s2)c1	aSyn 5UTR inh 88
C[C@H]1CN([C@@H](C)CO)C(=O)c2cc(/C=C/c3ccccc3)cnc2O[C@@H]1CN(C)C(=O)c1cccc(F)c1	none (no result: MITF TRPM1 inh, LMP1 NFkB inh, Shn3 3UTR inh, aSyn 5UTR inh)
COC/C=C/C1=CC2=CC(=O)C(C)(OC(=O)c3cnc4ccccc4n3)C(=O)C2=CN1c1ccccc1 (configuration not stated)	PAX8 inh HTS 66.8 (no result: MITF TRPM1 inh, LMP1 NFkB inh, Shn3 3UTR inh)
CC(C)(C)C1CCC(=O)C(C2(O)C(=O)Nc3ccccc32)C1 (configuration not stated)	none (no result: PAX8 inh HTS)
CCN(C[C@H]1N[C@@](CC)(C(=O)OC)[C@H]2C(=O)N(Cc3ccccc3)C(=O)[C@@H]12)C(=O)c1ccc(C(C)(C)C)cc1	PAX8 inh HTS 81.7 (no result: aSyn 5UTR inh)
C=CCSc1nc2c(cnn2-c2ccccc2)c(=O)n1N	aSyn 5UTR inh 74.2 (no result: MITF TRPM1 inh, LMP1 NFkB inh)
CC(C)NC(=O)N[C@@H]1CC[C@H](CC(=O)NC2Cc3ccccc3C2)O[C@@H]1CO	none (no result: MITF TRPM1 inh, LMP1 NFkB inh, Shn3 3UTR inh, aSyn 5UTR inh)
